Screening results (PubChem BioAssay)
FBA Mtb inh = inhibitors of M. tuberculosis fructose-bisphosphate aldolase; P9WQA3; purified M. tuberculosis FBA, fluorescence read-out; inhibition, % at 1 µM; 360,000 tested, 2.3% active; AID 588726; in the data active = inhibition above about 27%;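 note: 0% = vehicle and 100% = reference inhibitor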
Target sequence (P9WQA3 whole entry, looked up): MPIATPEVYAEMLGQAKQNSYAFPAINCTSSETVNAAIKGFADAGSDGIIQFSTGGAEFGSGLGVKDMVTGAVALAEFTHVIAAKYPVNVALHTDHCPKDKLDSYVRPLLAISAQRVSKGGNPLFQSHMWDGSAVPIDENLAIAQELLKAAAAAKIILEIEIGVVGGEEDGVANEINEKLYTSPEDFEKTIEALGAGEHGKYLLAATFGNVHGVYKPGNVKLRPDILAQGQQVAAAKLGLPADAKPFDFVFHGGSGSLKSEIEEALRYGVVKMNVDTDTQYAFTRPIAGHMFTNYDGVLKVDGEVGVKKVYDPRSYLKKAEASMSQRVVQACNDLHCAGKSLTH
DUSP3 inh = blocks human VHR1 dual specificity phosphatase; P51452; recombinant VHR phosphatase, pNPP absorbance; inhibition, % at 13.3 µM; 290,000 tested, 0.52% active; in the data active = inhibition above about 50%
SARS 3CLpro inh = SARS-CoV 3CLpro protease inhibition; P0C6X7; recombinant SARS-CoV 3CLpro, quenched FRET peptide cleavage; inhibition, % at 6 µM; 290,000 tested, 0.14% active; AID 1706; in the data active = inhibition above about 12%
GDH-TPI counter-1 = inhibits GDH-TPI coupling enzymes, artifact for Mtb FBA screen | GDH-TPI coupled enzyme counterscreen, NADH absorbance | inhibition, % at 4.8 µM | 360,000 tested, 1.2% active | AID 588335;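 note: 0% = DMSO wells and 100% = wells lacking the enzyme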
RecA splice inh = inhibitors of M. tuberculosis RecA intein splicing | P9WHJ3 | cell-free RecA intein splicing, fluorescence | inhibition, % (concentration not given with the values) | 290,000 tested, 0.75% active | AID 2221; in the data active = inhibition above about 30%;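 note: 0% = vehicle wells and 100% = reference inhibitor control wells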
CCHF vOTU inh = CCHFV vOTU protease inhibition; inhibition, % at 11.5 µM; AID 651958; 370,000 tested, 0.55% active; Pep-AMC fluorescence; note: 0% = vehicle wells with enzyme and 100% = no enzyme wells
Mtb FBA inh conf = confirmation of M. tuberculosis fructose-bisphosphate aldolase inhibitors; 5,600 tested, 78% active; inhibition, % at 1 µM; shares compounds with FBA Mtb inh; purified M. tuberculosis FBA, fluorescence read-out; in the data active = inhibition above about 27%;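 note: 0% = vehicle wells and 100% = reference inhibitor wells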
GDH-TPI counter-2 = GDH-TPI inhibition counter-screen for FBA inhibitors. inhibition, % at 1 µM. 5,600 tested, 81% active. shares compounds with FBA Mtb inh. GDH-TPI coupled enzyme counterscreen, fluorescence. AID 652141; in the data active = inhibition above about 10%
The depositor's hits bear a star; i = inactive; . = no result given; + = active, no number. A selection: hits, their analogues and other compounds. The true share with any hit is near 4.7%. Cut-off read from the data, not from the text of the source, unless noted: active = inhibition above about 30%; inactive = the rest.

SMILES | FBA Mtb inh | DUSP3 inh | SARS 3CLpro inh | GDH-TPI counter-1 | RecA splice inh | CCHF vOTU inh | Mtb FBA inh conf | GDH-TPI counter-2
NC(=O)c1c(N)[nH]c(C(=O)c2ccccc2)c1-c1ccccc1Br | . | . | . | . | . | 8.3 | . | .
CCC(CO)Nc1ccn2nc(-c3cc(OC)c(OC)c(OC)c3)cc2n1 (stereo unspecified) | 32.3* | . | . | 14.3 | . | -4.7 | -8.9 | -6.7
CCc1ccc(N2C(=O)C(Cl)=C(N3CCCCCC3)C2=O)cc1 | -0.5 | -15.2 | 0.1 | 0.0 | -4.2 | 9.3 | . | .
CNS(=O)(=O)c1cc(S(=O)(=O)NC)c2cccc3c2c1NC3=O | 30.8* | 7.9 | -8.6 | 22.8 | -16.6 | -38.3 | 91.8* | 76.7*
N#Cc1ccc(-c2ccc(OCC(=O)Nc3cccnc3)cc2)cc1 | 42.7* | 5.5 | -2.1 | 0.7 | -0.6 | -1.6 | 115.9* | 85.0*
CC12CCC(=O)N1C(C(=O)Nc1ccc(SC(F)F)cc1)CS2 (stereo unspecified) | -1.6 | . | . | -4.9 | -1.1 | -15.4 | . | .
O=C(O)CNS(=O)(=O)c1ccc2c3c(cccc13)C(=O)N2 | 37.2* | 21.9 | 1.1 | 15.7 | -103.2 | -50.6 | + | 144.9*
O=C(Cc1ccc(Cl)cc1)NCCc1c[nH]c2ccccc12 | 0.7 | . | 2.7 | -1.5 | 1.5 | -13.7 | . | .
CCOc1cc(C(C(=O)NCC2CCCO2)N(C(=O)Cn2nnc3ccccc32)c2ccc(C(C)=O)cc2)ccc1O (stereo unspecified) | 2.3 | 11.8 | 5.1 | 3.7 | -0.6 | 2.2 | . | .
Cc1cccc(C=Nc2ccc3c(c2)oc2ccccc23)c1O | 35.6* | 4.6 | -1.6 | 9.0 | 1.5 | 5.9 | 151.3* | 117.3*
O=C(O)c1ccccc1C(=O)Nc1ccc(-n2nc(C(F)(F)F)cc2C(F)(F)F)cc1 | 2.3 | -2.5 | 0.7 | 4.6 | -2.4 | -1.5 | . | .
CCOC(=O)C1=C(C)Nc2ccccc2N=C1NC(=O)Cc1ccc(Br)cc1 | 0.6 | 17.0 | 1.8 | 1.1 | -0.2 | 0.1 | . | .
CCOC(=O)NN1C(=O)c2ccccc2NC1c1ccc(OC)cc1 (stereo unspecified) | 40.1* | 38.4 | 0.1 | 8.5 | -11.2 | -43.2 | 140.5* | 119.5*
Cc1ccc(/C=C/C(=O)Nc2cc(S(N)(=O)=O)ccc2O)cc1 | -0.2 | 11.9 | 4.6 | 18.0 | 2.8 | 3.3 | . | .
CCC(C)Sc1cc(-c2nc3ccccn3c2NC2CCCCC2)ccc1OC (stereo unspecified) | 33.9* | . | . | 12.1 | 13.8 | -4.6 | 87.4* | 78.2*
COc1ccc(NC(=S)Nc2cnc3ccccc3c2)c(OC)c1 | 7.3 | 24.7 | 0.5 | 4.6 | -1.5 | -10.6 | . | .
CCN1C(=O)[C@H]2[C@@H](c3ccc(C)cc3)N[C@]3(CCCN(Cc4ccccc4)C3=O)[C@H]2C1=O | 0.3 | . | . | 1.0 | . | 4.5 | . | .
Cc1ccc(C(=O)c2cc(C)sc2N)cc1 | -3.4 | 6.9 | 7.9 | 3.8 | -0.3 | 5.2 | . | .
S=c1[nH]c(-c2ccccc2)cn1/N=C/c1cccs1 | 30.8* | 14.4 | 1.7 | 40.0* | 0.4 | 16.6 | 151.7* | 126.3*
COC(=O)C1=C(C)NC(=O)NC1c1ccc(N2CCC(c3ccccc3)=N2)cc1 (stereo unspecified) | 77.5* | 3.9 | 4.0 | 10.7 | -5.6 | -34.1 | 108.8* | 78.3*
COc1cccc(C2Nc3ccc4ccccc4c3C3=C2C(=O)CC(C)(C)C3)c1OCC(=O)O (stereo unspecified) | 64.7* | 15.6 | 3.7 | 9.4 | -373.5 | -232.4 | 132.1* | 113.5*
Cc1c(OC(C)C(=O)NCC(O)c2ccccc2)ccc2c3c(c(=O)oc12)CCCC3 (stereo unspecified) | 47.8* | 3.7 | 0.3 | 20.5 | 3.4 | -0.8 | + | 196.9*
Cc1ccc(C)c(-n2c3nc(=O)n(C)c(=O)c-3cc3ccccc32)c1 | 100.3* | 0.9 | -2.7 | 19.0 | -178.0 | -101.7 | + | +
Cc1cc(/C=N/NC(=O)Cn2c3ccccc3c(=O)c3ccccc32)c(C)n1-c1ccc(Cl)cc1 | 82.8* | 7.6 | -1.8 | 8.4 | -47.4 | -31.8 | 143.6* | 119.3*
CCN(CC)CCN(Cc1cc2cc3c(cc2[nH]c1=O)OCCO3)C(=S)NCCOC | 23.3 | . | . | 24.8 | . | -7.1 | . | .
COc1ccc(/C=C2\SC(=S)N(CCC(=O)Nc3ccccc3C(=O)O)C2=O)cc1 | 0.3 | 10.0 | 3.1 | 10.2 | 24.5 | 10.3 | . | .
COc1ccc(OCC(=O)N2CCc3ccccc32)c([N+](=O)[O-])c1 | -2.6 | . | . | 10.7 | . | 1.9 | . | .
Cc1ccc2[nH]c3c(=O)n(N)c(C)nc3c2c1 | 40.9* | 10.3 | -3.3 | 13.9 | -1.5 | 4.0 | 39.4* | 26.9*
